From PubChem BioAssay
Calls of active or inactive are those of the source.

How the values were obtained:
Albumin (Bos taurus) = Albumin (Bos taurus) (UniProt P02769); test: compounds binding labelled BSA control protein – biochemical, small-molecule microarray, Alexa647 label, 635/667 nm fluorescence, artefact control for SMM control protein annotation, profiling panel (AID 1118); settings: BSA-A647 binding, fluorescence 635 nm, higher = more signal;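 note: score merges 667 nm emission intensity and signal-to-noise per printed compound spot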
[1] = probe aXIP binding to arrayed compounds – biochemical, NeuroSMM set, 635/667 nm fluorescence, primary screen (AID 1119); settings: small-molecule microarray, higher = more signal, called active from +8 up or from −8 down;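 note: probe is the protein aXip251-270 applied at 1 µg/mL to compound-printed slides; binding of probe to printed compounds measured as 667 nm fluorescence plus signal to noise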
[2] = probe aNOTCH3 binding on compound microarray – biochemical, small-molecule microarray, 635/667 nm fluorescence, primary screen (AID 1120); settings: higher = more signal;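 note: probe is a biotin-tagged antibody raised against NOTCH3 rather than NOTCH3 protein; score merges spot fluorescence near 667 nm with spot signal to noise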
[3] = probe aNOTCH2 binding on compound microarray – biochemical, small-molecule microarray, 635/667 nm fluorescence, primary screen (AID 1121); settings: higher = more signal;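 note: score merges feature fluorescence read at 667 nm with its signal to noise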
[4] = biological target: Carbonic anhydrase 2 (Homo sapiens) (UniProt P00918); test: compounds binding carbonic anhydrase 2 – biochemical, small-molecule microarray, Alexa647-labelled CAII, profiling panel (AID 1122); settings: CAII-A647 binding fluorescence, higher = more signal
[5] = COS7 lysate on small-molecule microarray, probe aHis, 635 nm (AID 1123); settings: COS7 cell lysate, fluorescence, higher = more signal;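 note: z-score combines 667nm fluorescence intensity with signal-to-noise per printed compound spot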
[6] = probe aLAP1 signal on lysate-treated microarray – cell lysate, small-molecule microarray, COS7 lysate, primary screen (AID 1124); settings: probe aLAP1, fluorescence, higher = more signal;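 note: lysate comes from COS7 cells expressing LAP1 and is applied at 0.3 µg/mL; score merges spot fluorescence near 667 nm with signal-to-noise over triplicate slides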
Sam68 (KHDRBS1) = test: compounds binding KHDRBS1 protein – biochemical, small-molecule microarray, 635 nm fluorescence, primary screen (AID 1125); settings: higher = more signal;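 note: score merges 667 nm channel intensity with signal to noise over triplicate slides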
[7] = test system: Chordin-like protein 2 (CHRDL2); test: compounds binding chordin-like 2 – biochemical, small-molecule microarray, 635 nm fluorescence, primary screen (AID 1126); settings: fluorescence 635 nm, higher = more signal;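 note: printed compound slides probed with Chrdl2 protein at 4 µg/mL for 1 h at 4 C; score merges 667 nm emission intensity with signal to noise over three replicate slides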
[8] = biological target: Concanavalin-A (Canavalia ensiformis) (UniProt P02866); test: compounds binding concanavalin A lectin – biochemical, small-molecule microarray, Alexa647 label, 635 nm, artefact control for SMM control protein annotation, primary screen (AID 1127); settings: ConA-A647 binding fluorescence, higher = more signal;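 note: z combines 667 nm emission intensity with signal-to-noise across three replicate slides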
[9] = compounds binding Alexa647 anti-His antibody – biochemical, small-molecule microarray, 635 nm fluorescence, artefact control for SMM control protein annotation, primary screen (AID 1128); settings: higher = more signal;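 note: score merges feature fluorescence with signal-to-noise for each printed compound spot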
[10] = test system: Human papillomavirus type 1a E7 protein (residues 1-88); test: HPV1a E7 small-molecule binders, primary screen, biochemical, small-molecule microarray, residues 1-88, 635 nm (AID 1129); settings: small-molecule microarray binding, fluorescence 635 nm; higher = more signal
[11] = biological target: Focal adhesion kinase 1 (Homo sapiens) (UniProt Q05397); test: PTK2 protein binding on printed compound slides – biochemical, small-molecule microarray, 635/667 nm fluorescence, BSA, DTT, primary screen (AID 1130); settings: 635 nm fluorescence, higher = more signal;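 note: composite of spot emission at 667 nm and signal to noise over triplicate slides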
[12] = test system: Fibrinogen (Alexa647-labelled); test: Alexa647-fibrinogen binding to printed small molecules – biochemical, small-molecule microarray, 635/667 nm fluorescence, artefact control for SMM control-protein annotation, profiling panel (AID 1131); settings: fibrinogen-A647 binding fluorescence, higher = more signal;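 note: z-score merges 667 nm fluorescence with per-spot signal-to-noise over triplicate slides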
[13] = biological target: Follistatin (Homo sapiens) (UniProt P19883); test: FST protein binding to printed compounds – biochemical, small-molecule microarray, 635/667 nm fluorescence, primary screen (AID 1132); settings: 635 nm fluorescence, higher = more signal
[14] = biological target: Fibroblast growth factor 2 (Homo sapiens) (UniProt P09038); test: basic fibroblast growth factor binding to printed compounds – biochemical, small-molecule microarray, 635/667 nm fluorescence, primary screen (AID 1133); settings: FGF2, fluorescence 635/667, higher = more signal
[15] = JC-1 mitochondrial potential readout, lung cancer cells – cell-based, A549, JC-1 fluorescence, basal, 24 h, 100 nL, profiling panel (AID 1138); settings: higher = more signal;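 note: A549 lung adenocarcinoma cells under basal conditions with no added stimulus; test concentration not given here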
Lefty1 = Lefty1 protein binding to printed compounds – biochemical, small-molecule microarray, 635/667 nm fluorescence, primary screen (AID 1139); settings: fluorescence 635/667, higher = more signal
[16] = test system: wheat germ agglutinin (Triticum aestivum), Alexa647-labelled; test: Alexa647-WGA lectin binding to printed small molecules – biochemical, small-molecule microarray, 635/667 nm fluorescence, artefact control for SMM control-protein annotation, profiling panel (AID 1140); settings: WGA-A647 binding, 635 nm fluorescence, higher = more signal;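 note: score merges 667 nm feature emission with signal to noise over triplicate slides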
[17] = biological target: Luciferin 4-monooxygenase (Photinus pyralis) (UniProt P08659); test: inhibition of purified Photinus pyralis luciferase – biochemical, luminescence, purified enzyme, 2006 set, primary screen (AID 1141); settings: purified firefly luciferase, SteadyGlo luminescence, 30 min; higher = more signal, called active from +8 up or from −8 down;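 note: cell-free assay with purified firefly luciferase at 100 ng per well in PBS; test concentration not given here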
Luciferin 4-monooxygenase (Photinus pyralis), sequence (P08659 whole entry, looked up): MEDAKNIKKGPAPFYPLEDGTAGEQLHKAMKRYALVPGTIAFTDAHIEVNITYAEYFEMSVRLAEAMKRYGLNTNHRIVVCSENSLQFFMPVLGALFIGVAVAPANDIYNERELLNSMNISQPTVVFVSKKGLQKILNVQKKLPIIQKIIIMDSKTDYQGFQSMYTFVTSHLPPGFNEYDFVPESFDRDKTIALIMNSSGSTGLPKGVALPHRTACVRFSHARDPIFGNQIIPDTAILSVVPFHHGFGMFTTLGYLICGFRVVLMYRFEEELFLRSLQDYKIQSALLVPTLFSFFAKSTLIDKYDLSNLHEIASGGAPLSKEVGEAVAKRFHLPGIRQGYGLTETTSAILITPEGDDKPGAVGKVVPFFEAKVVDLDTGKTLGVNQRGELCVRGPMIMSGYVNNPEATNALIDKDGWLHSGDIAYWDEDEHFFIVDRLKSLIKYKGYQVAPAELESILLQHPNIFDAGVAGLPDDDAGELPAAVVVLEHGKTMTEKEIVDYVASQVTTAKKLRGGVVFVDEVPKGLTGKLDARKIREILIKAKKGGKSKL

Focal adhesion kinase 1 (Homo sapiens), sequence (Q05397 whole entry, looked up): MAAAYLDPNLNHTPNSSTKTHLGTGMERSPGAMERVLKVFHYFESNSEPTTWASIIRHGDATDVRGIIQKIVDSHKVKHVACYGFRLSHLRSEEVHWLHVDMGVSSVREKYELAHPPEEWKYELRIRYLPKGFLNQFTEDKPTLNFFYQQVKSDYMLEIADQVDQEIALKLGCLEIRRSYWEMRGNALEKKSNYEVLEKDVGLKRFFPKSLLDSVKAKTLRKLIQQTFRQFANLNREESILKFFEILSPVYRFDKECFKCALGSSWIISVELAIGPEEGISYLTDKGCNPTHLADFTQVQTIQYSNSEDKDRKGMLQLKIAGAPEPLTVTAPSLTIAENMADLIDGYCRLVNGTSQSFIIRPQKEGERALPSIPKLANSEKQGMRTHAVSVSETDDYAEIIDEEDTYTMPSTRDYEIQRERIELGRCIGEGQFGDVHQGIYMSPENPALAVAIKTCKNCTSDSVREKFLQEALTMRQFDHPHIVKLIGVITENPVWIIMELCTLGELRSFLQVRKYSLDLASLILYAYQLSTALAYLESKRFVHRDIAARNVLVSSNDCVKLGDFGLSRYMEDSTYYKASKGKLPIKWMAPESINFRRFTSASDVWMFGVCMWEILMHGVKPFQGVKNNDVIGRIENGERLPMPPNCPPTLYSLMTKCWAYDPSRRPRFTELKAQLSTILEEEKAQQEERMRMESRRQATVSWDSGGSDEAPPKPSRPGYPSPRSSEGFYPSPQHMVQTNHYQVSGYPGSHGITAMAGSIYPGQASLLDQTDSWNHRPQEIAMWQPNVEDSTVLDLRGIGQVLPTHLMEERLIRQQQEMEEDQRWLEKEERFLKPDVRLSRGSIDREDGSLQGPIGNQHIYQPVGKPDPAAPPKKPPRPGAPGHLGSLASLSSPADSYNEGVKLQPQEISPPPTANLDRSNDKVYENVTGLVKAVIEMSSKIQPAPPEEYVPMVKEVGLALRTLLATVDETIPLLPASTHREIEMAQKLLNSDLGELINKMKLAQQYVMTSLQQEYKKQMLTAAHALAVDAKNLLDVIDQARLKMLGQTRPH
Fibroblast growth factor 2 (Homo sapiens), sequence (P09038 whole entry, looked up): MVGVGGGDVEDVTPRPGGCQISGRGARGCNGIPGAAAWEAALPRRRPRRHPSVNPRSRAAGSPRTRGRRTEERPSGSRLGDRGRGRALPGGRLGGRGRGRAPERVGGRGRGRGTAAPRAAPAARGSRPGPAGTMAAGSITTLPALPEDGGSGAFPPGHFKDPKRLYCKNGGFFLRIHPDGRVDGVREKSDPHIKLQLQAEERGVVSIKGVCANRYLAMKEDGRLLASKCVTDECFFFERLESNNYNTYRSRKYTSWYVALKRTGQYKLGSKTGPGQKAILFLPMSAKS
Follistatin (Homo sapiens), sequence (P19883 whole entry, looked up): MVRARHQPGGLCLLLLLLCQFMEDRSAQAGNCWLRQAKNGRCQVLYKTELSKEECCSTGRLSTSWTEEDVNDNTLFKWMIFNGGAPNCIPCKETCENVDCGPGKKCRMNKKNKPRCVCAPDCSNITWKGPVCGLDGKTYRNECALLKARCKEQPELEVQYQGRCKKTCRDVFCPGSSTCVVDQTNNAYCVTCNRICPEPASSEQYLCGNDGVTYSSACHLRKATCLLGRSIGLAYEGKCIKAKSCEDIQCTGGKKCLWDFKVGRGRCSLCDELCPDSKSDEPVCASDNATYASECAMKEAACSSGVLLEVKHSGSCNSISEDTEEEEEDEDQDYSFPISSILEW
Albumin (Bos taurus), sequence (P02769 whole entry, looked up): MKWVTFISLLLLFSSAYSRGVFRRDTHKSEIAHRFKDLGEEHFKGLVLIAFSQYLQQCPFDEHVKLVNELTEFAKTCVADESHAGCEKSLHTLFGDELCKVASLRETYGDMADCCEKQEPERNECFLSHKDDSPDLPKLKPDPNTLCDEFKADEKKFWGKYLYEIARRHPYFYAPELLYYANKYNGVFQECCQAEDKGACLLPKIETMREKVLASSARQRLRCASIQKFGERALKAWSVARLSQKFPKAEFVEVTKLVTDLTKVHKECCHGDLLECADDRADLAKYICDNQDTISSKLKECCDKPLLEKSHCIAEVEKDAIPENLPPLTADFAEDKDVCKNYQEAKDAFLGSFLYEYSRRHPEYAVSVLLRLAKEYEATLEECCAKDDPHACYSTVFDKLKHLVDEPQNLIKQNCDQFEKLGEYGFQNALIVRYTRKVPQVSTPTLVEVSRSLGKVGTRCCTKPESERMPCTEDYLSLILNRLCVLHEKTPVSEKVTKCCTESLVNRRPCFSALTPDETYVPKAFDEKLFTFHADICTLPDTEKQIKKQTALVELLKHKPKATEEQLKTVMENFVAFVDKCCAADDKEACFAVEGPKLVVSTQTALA
Concanavalin-A (Canavalia ensiformis), sequence (P02866 whole entry, looked up): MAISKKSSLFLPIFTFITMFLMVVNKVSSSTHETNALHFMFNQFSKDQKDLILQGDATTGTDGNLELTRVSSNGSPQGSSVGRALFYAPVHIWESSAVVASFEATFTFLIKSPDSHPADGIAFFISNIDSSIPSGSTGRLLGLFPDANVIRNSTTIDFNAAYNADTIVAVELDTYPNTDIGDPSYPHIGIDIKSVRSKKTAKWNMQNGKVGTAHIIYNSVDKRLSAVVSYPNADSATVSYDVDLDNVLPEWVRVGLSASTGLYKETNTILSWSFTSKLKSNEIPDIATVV

| Structure (SMILES) | composite z-score (Albumin (Bos taurus)) | composite Z-score [1] | composite z-score [2] | composite z-score [3] | composite z-score [4] | composite z-score [5] | composite z-score [6] | composite z-score (Sam68 (KHDRBS1)) | composite z-score [7] | composite z-score [8] | composite z-score [9] | composite z-score [10] | composite z-score [11] | composite z-score [12] | composite z-score [13] | composite z-score [14] | z-score [15] | composite z-score (Lefty1) | composite z-score [16] | z-score [17] |
| --- | --- | --- | --- | --- | --- | --- | --- | --- | --- | --- | --- | --- | --- | --- | --- | --- | --- | --- | --- | --- |
| CCOC(=O)C[C@H]1[C@H](OC(=O)c2ccc(-c3ccccc3)cc2)[C@@H](NC(=O)c2ccccc2)c2cc(OCCCO)ccc2N1C(=O)c1ccc2ccccc2n1 | 0.828 | 0.21 (inactive) | 0.0069 | -0.0811 | 0.287 | 0.96 | 0.547 | 1.18 | -0.8 | 0.627 | 0.241 | 1.06 | 0.426 | 0.836 | -0.0321 | -0.0974 | -0.0602 | -0.329 | 0.693 | 0.0119 (inactive) |
| CCOC(=O)C1=CCC(c2ccc(F)cc2)N(S(=O)(=O)c2ccc(C)cc2)C1 (stereo not given) | 0.569 | -0.297 (inactive) | 0.0351 | -0.113 | 0.397 | 0.75 | 0.552 | 0.376 | 0.563 | 0.221 | -0.596 | 0.818 | 1.52 | 0.265 | 0.345 | -0.287 | -0.231 | 0.471 | 0.764 | 1.4 (inactive) |
| O=C1C2C=CC(C(O)c3ccc(-c4ccccc4)s3)N(Nc3ccccc3)C2C(=O)N1c1ccccc1 (stereo not given) | 0.931 | -0.375 (inactive) | 0.24 | 0.0554 | 0.591 | 2.82 | 0.103 | 1.31 | 0.0135 | 0.963 | 2.17 | 1.25 | 0.473 | 0.974 | 0.899 | -0.413 | 0.267 | -0.28 | 0.807 | 0.192 (inactive) |
| CCOC(=O)C[C@H]1[C@H](OC(=O)c2cc3ccccc3oc2=O)[C@@H](NC(=O)CC(C)C)c2cc(OCCCO)ccc2N1C(=O)c1ccccc1 | 0.793 | -0.081 (inactive) | -0.0044 | -0.14 | 0.308 | 0.614 | 0.139 | 1.21 | 0.202 | 0.298 | 0.615 | 0.926 | 0.399 | 0.595 | 0.478 | 0.427 | -0.399 | 0.696 | 0.634 | -0.291 (inactive) |
| COC(=O)c1c(CC[C@@H](CO)NC(=O)N[C@@H](Cc2ccccc2)Cn2cc(-c3ccccn3)nn2)oc(C(=O)N2CCOCC2)c1C(=O)OC | 0.15 | 0.255 (inactive) | 0.0562 | -0.0928 | 0.696 | 0.0795 | -0.425 | -0.23 | -0.488 | -0.376 | -0.241 | -0.341 | 0.384 | -0.405 | 0.57 | -0.129 | -0.187 | 0.795 | 0 | 1.1 (inactive) |
| COCCOC(=O)N1C(=O)[C@@]2(c3ccccc31)[C@H](c1ccc(OCCO)cc1)N1[C@H](c3ccccc3)[C@H](c3ccccc3)OC(=O)[C@H]1[C@@H]2C(=O)N1CCc2cc(OC)c(OC)cc2C1 | 0.642 | 0.158 (inactive) | 0.273 | -0.0021 | 0.641 | 2.4 | 1.43 | 1.28 | 0.584 | 1.16 | 2.41 | 1.2 | 0.85 | 0.958 | 1.3 | 1.38 | -0.0272 | 1.35 | 1.17 | -0.603 (inactive) |
| COc1ccc([C@H]2C[C@H]3C(I)=C[C@@H]2C(=O)[C@]32CO2)cc1 | -0.63 | -0.617 (inactive) | 0.0242 | -0.156 | -0.267 | -0.442 | -0.154 | -0.889 | 0.189 | -0.0546 | -0.608 | -0.658 | -0.449 | -0.193 | 0.762 | 1.14 | 1.1 | 0.983 | 0.24 | -0.303 (inactive) |
| CCN(CC)c1ccc(N2CC=CC34O[C@@H]5C=CCOC(=O)[C@@H]5[C@H]3C(=O)N(CCCCCCO)[C@@H]4C2=O)cc1 (stereo not given in full) | 0.99 | 0.451 (inactive) | -0.126 | -0.174 | 0.909 | 0.922 | 0.751 | 0.0127 | -1.5 | -0.214 | 0.449 | -0.202 | -0.148 | -1.57 | -0.0283 | -0.666 | 0.262 | 0.436 | -0.0009 | -3.88 (inactive) |
| COc1cc(OC)c(C(O)C2C=CC3C(=O)NC(=O)C3N2Nc2ccccn2)cc1Br (stereo not given) | -0.257 | 0.172 (inactive) | -0.0026 | -0.0598 | 0.819 | 0.973 | 0.487 | 0.755 | 1.02 | 0.747 | 2.02 | 0.683 | 0.124 | 0.368 | 0.573 | 0.562 | 0.0938 | 0.483 | 0.0687 | -1.36 (inactive) |
| CCCCN1CC=CC23O[C@@H]4C=CCOC(=O)[C@@H]4[C@H]2C(=O)N(CCCCCCO)[C@@H]3C1=O (stereo not given in full) | -0.469 | 0.998 (inactive) | -0.182 | -0.187 | 0.95 | -0.275 | 0.456 | -0.821 | -1.83 | -1.24 | -0.818 | -0.544 | 0.717 | -2.1 | -1.55 | -0.802 | 0.00246 | -1.25 | -1.24 | -0.419 (inactive) |
| O=C1O[C@H](c2ccccc2)[C@H](c2ccccc2)N2[C@H]1[C@@H](C(=O)N1CCN(c3ncccn3)CC1)[C@]1(C(=O)Nc3ccc(C#CC4=CCCCC4)cc31)[C@H]2c1ccccc1OCCO | 0.28 | -0.0798 (inactive) | 0.503 | 0.123 | 0.491 | 1.88 | 1.19 | 1.28 | 0.646 | 1.16 | 1.5 | 1.18 | 0.543 | 0.916 | 1.34 | 1.3 | -1.01 | 1.16 | 1.07 | -0.662 (inactive) |
